Each structure is given as a SMILES string. Compounds without any hit were thinned out: in the full panel of roughly 79,000, 15% have a hit. Values without a mark were called inactive. The source made the active and inactive calls. Cut-off read from the data, not from the text of the source: active = growth inhibition above about 70%; inactive = the rest.

A short description of assay [1]: NCI Yeast Anticancer Drug Screen. Data for the rad50 strain (AID 155).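 Note: 0% = growth of vehicle-only cultures of the same strain.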 The following applies: S. cerevisiae rad50 strain growth inhibition; at 50.0 µM; active compounds read high. The essentials:
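Relative growth inhibition (compound vs vehicle) was measured in yeast with a defined repair-gene alteration.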

A short description of assay [2]: NCI Yeast Anticancer Drug Screen. Data for the mec2-1 strain (AID 157). The following applies: S. cerevisiae mec2-1 strain, at 50.0 µM, active compounds read high. In outline: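 Using mec2-1 yeast: add compound, measure growth, express inhibition versus vehicle-treated cultures.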
Assay [3] in a line: NCI Yeast Anticancer Drug Screen. Data for the sgs1 mgt1 strain (AID 161).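 Note: 0% = growth of cultures given vehicle only.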 The conditions noted are these: S. cerevisiae sgs1 mgt1 strain, at 50.0 µM, active compounds read high. The essentials: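 Percent growth inhibition was derived by comparing compound-exposed mutant yeast with vehicle-exposed cultures. The strain carries alterations in DNA damage repair.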
Assay [4] is described as follows: NCI Yeast Anticancer Drug Screen. Data for the cln2 rad14 strain (AID 165).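 Note: 0% = growth equal to vehicle treated cultures.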 The following applies: S. cerevisiae cln2 rad14 strain, at 50.0 µM, active compounds read high. In outline:
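Yeast strain cln2 rad14, bearing defects in cell cycle control and DNA repair, serves as the test system; values reflect growth inhibition compared with vehicle.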

The nature of assay [5]: NCI Yeast Anticancer Drug Screen. Data for the bub3 strain (AID 167). The following applies: S. cerevisiae bub3 mutant strain, at 50.0 µM, active compounds read high. In outline: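 Screening used yeast with an engineered genetic alteration affecting cell cycle control. Compound-exposed cultures were compared with vehicle cultures, and reduced growth was taken as inhibition.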
Assay [6] in a line: NCI Yeast Anticancer Drug Screen. Data for the mlh1 rad18 strain (AID 175). The conditions noted are these: S. cerevisiae mlh1 rad18 strain growth inhibition; at 50.0 µM; active compounds read high. The essentials: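 Steps: expose repair-defective yeast to compound; measure growth; express inhibition against vehicle-treated controls.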

Consider `OC(CNc1ncccn1)(Cc1ccccc1)Cc1ccccc1`, for which the growth inhibition in assay [1] was 9%; in assay [2] it was -5.2%; in assay [3], 2.45%; in assay [4], 19.1%; in assay [5], 12%; in assay [6] it was 21.2%.
As to `CCN(CC)CCCC(C)NC(=O)c1ccc2c(c1)C(=O)c1ccccc1C2=O` (stereo not given), the growth inhibition in assay [1] was 6%; in assay [2] it was 19.1%; in assay [3] it was 16.9%; in assay [4], 36.4%; in assay [5] it was -17.7%; in assay [6], -33.9%.
With `CC(=O)Nc1cc(Cl)c(Oc2ccccc2)cc1[N+](=O)[O-]`, the growth inhibition in assay [1] was 19.2%; in assay [2], 27.9%; in assay [3] it was 27.7%; in assay [4], 33%; in assay [5], 52%; in assay [6], 14.6%.
Turning to `O=C1CSC(c2ccccc2F)N1c1ncccn1` (stereo not given), the growth inhibition is -3.2% in assay [1]; -6.8% in assay [2]; 0.75% in assay [3]; -20.8% in assay [4]; 8% in assay [5]; -1.4% in assay [6].
As to `COC(=O)C1=C(C)N(NC(N)=O)C(C)(O)C12CCOC2=O` (stereo not given), the growth inhibition in assay [1] is -3.8%; in assay [2], -2.2%; in assay [3] it was 2.15%; in assay [4] it was -56.8%; in assay [5] it was -5.95%; in assay [6], -14.1%.
Take `Cc1cc(=O)c2c([nH]1)c1c(c3[nH]c(C)cc(=O)c32)Oc2ccccc2O1`: the growth inhibition in assay [1] was 65.2%; in assay [2], 5%; in assay [3] it was -2.95%; in assay [4], -10.6%; in assay [5], -5.55%; in assay [6], 27.9%.
For the compound `Cc1cc(C23OC4COC(C)(C)OC4C2OC(C)(C)O3)nc2ccccc12` (stereo not given), the growth inhibition in assay [1] was -1.35%; in assay [2] it was 13.6%; in assay [3] it was 18.6%; in assay [4], -22.1%; in assay [5], 13.1%; in assay [6] it was 23.6%.
With `O=C1NC(=O)C(=CN2C(=O)/C(=C/c3ccc(O)cc3)SC2=S)C(=O)N1`, the growth inhibition was -6.6% in assay [1]; -5.7% in assay [2]; 23.1% in assay [3]; 9.15% in assay [4]; 1.8% in assay [5]; 14.7% in assay [6].
Turning to `CCCC(=O)Nc1ccc(OC)cc1`, the growth inhibition was 16.8% in assay [1]; 11.2% in assay [2]; 9.55% in assay [3]; -43.2% in assay [4]; -1.85% in assay [5]; 1.9% in assay [6].
For `CCN1C(=O)C(N=[N+]=[N-])(c2ccccc2)C(=O)c2ccccc21` (stereo not given), the growth inhibition is 10.5% in assay [1]; -8.5% in assay [2]; -16.7% in assay [3]; 6.6% in assay [4]; 2.45% in assay [5]; 0.65% in assay [6].
Turning to `O=C(Nc1cccc([N+](=O)[O-])c1)c1ccc(Cl)cc1`, the growth inhibition was -5.95% in assay [1]; -10.8% in assay [2]; 8% in assay [3]; -49.5% in assay [4]; -9.5% in assay [5]; -3.95% in assay [6].
`Nc1ncnc2c1ncn2C(=O)NC12CC3CC(CC(C3)C1)C2`: the growth inhibition in assay [1] was 9.75%; in assay [2] it was 14.6%; in assay [3], 8.7%; in assay [4] it was 18.1%; in assay [5] it was 8.25%; in assay [6], -8.2%.
For `O=C(C[n+]1ccncc1)c1cccc([N+](=O)[O-])c1`, the growth inhibition in assay [1] was 0.5%; in assay [2], -1.95%; in assay [3] it was 9.15%; in assay [4], 8.35%; in assay [5], 7.65%; in assay [6] it was 27.4%.
Consider `COC(=O)n1c(=O)oc2ccc(Br)cc21`, for which the growth inhibition is 99% (active) in assay [1]; 99.1% (active) in assay [2]; 99.4% (active) in assay [3]; 99.4% (active) in assay [4]; 99.5% (active) in assay [5]; 99.2% (active) in assay [6].
As to `C1Cc2nnnn2C1`, the growth inhibition in assay [1] was -7.4%; in assay [2], -20.1%; in assay [3] it was 0.9%; in assay [4] it was -2.85%; in assay [5], -7.95%; in assay [6], 12.6%.
`CC(O)COc1ccc(Cl)cc1Cl` (stereo not given): the growth inhibition in assay [1] was 27.1%; in assay [2] it was -10.2%; in assay [3] it was 45.6%; in assay [4] it was 9.6%; in assay [5], 8.35%; in assay [6], 26.6%.
For the compound `CCCCCCSc1nc2c([nH]1)c(=O)n(C)c(=S)n2C`, the growth inhibition was 2.5% in assay [1]; -3.1% in assay [2]; 1.35% in assay [3]; 1.5% in assay [4]; 13.9% in assay [5]; 19.1% in assay [6].
Regarding `COc1ccc(C(C#N)N2CCCN(C(C#N)c3ccc(OC)cc3)C2c2ccccc2)cc1` (stereo not given), the growth inhibition in assay [1] was -2.1%; in assay [2], 2.95%; in assay [3], -9.05%; in assay [4], -0.2%; in assay [5], -0.1%; in assay [6] it was 7.1%.
As for `Cc1ccc(C(c2ccc(C)c(C)c2)C(O)C(O)C(O)C(O)CO)cc1C` (stereo not given), the growth inhibition was -4.8% in assay [1]; -2.6% in assay [2]; -2.9% in assay [3]; 1.6% in assay [4]; -6.05% in assay [5]; -18.4% in assay [6].
For `O=C1C(O)=CC(=C(c2ccccc2)c2ccccc2)c2cc(Br)ccc21`, the growth inhibition in assay [1] was 33.7%; in assay [2] it was 26.2%; in assay [3], 44.4%; in assay [4] it was 8.9%; in assay [5] it was 11.4%; in assay [6] it was 34.1%.

The values are drawn from PubChem BioAssay (NCI).
